# Experimental data as given in PubChem BioAssay (NCATS).
# Values joined by “and” are separate entries in the source; they are usually repeats but may differ in a detail not shown here. Equal values may be shown once. Results filed as inconclusive are left out. Active and inactive are the calls of the source. Unless noted, the call rests on the fitted dose curve.
# Key:
# [1] = qHTS assay for small molecule antagonists of peroxisome proliferator-activated receptor delta signaling (AID 588535; active means well fitted inhibition curve with a large enough effect in the signal ratio, with a control signal flat, not every such curve was filed as active; the % refers to the signal ratio;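 on max response: cells co-treated with a PPAR-delta agonist as stimulator during compound exposure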); details: HEK293T PPARd-UAS-bla, beta-lactamase FRET ratio, 18 h; 460 nm channel
# Method in brief: (§1)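 GeneBLAzer PPAR-delta-UAS-bla HEK293T cells in medium with 2% charcoal/dextran FBS were preincubated 5 hrs at 37 C, then given compounds, incubated 18 hrs at 37 C, and read by CCF4 beta-lactamase fluorescence; IC50 from Hill fits.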
# [2] = molecular target: Peroxisome proliferator-activated receptor delta (Homo sapiens) (UniProt Q03181); experiment: as above; details: HEK293T PPARd-UAS-bla, beta-lactamase FRET ratio, 18 h; series mostly up to 76.7 µM
# Method in brief: as §1
# [3] = molecular target: Thyroid hormone receptor beta (Homo sapiens) (UniProt P10828); experiment: qHTS assay for small molecule antagonists of thyroid hormone receptor beta signaling (AID 588547; active means well fitted inhibition curve with a large enough effect in the signal ratio, with a control signal flat, not every such curve was filed as active; the % refers to the signal ratio;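 further: cells stimulated with 0.4 nM T3 agonist during compound exposure; on the % scale 0 is the no-effect control and ±100 the full control effect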); details: TR-UAS-bla HEK293, beta-lactamase ratio, antagonist mode, 18 h
# Method in brief: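 TR-UAS-bla GripTite HEK293 cells in 2% charcoal/dextran FBS medium were preincubated 4 h at 37 C, given compound (0.59 nM to 92 uM) plus 0.4 nM T3 (final) for 18 h, then CCF4 for 2 h at RT; Hill fit gave IC50.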
# [4] = qHTS assay for small molecule agonists of the antioxidant response element (ARE) signaling pathway (AID 651741; active means well fitted activation curve with a large enough effect in the signal ratio; the % refers to the signal ratio; further: potency means the concentration at half of the fitted maximal effect; on activation: % of control where 0% means no effect); details: HepG2 ARE-bla reporter, beta-lactamase FRET ratio, 16 h; series mostly up to 96 µM
# Method in brief: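 ARE-bla HepG2 cells (beta-lactamase reporter under ARE control) were plated at 2,000 cells/well, preincubated 5 h at 37 C/5% CO2, then treated with DMSO-dissolved compounds for 16 h at 37 C; LiveBLAzer B/G FRET substrate added, fluorescence read after 2 h at room temperature.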
# [5] = qHTS assay for small molecule activators of the p53 signaling pathway (AID 651743; active means well fitted activation curve with a large enough effect in the signal ratio, not every such curve was filed as active; the % refers to the signal ratio; further: % of control where 0% means no effect); details: HCT-116 p53RE-bla, beta-lactamase FRET ratio, 16 h; activation: stronger effect = higher value
# Method in brief: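 p53RE-bla HCT-116 cells with a stably integrated beta-lactamase reporter under p53 response elements were plated, rested 5 hours at 37 C/5% CO2, then exposed to compounds in DMSO for 16 hours at 37 C. LiveBLAzer B/G FRET substrate was read after 2 hours at room temperature.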
# [6] = molecular target: Bile acid receptor (Homo sapiens) (UniProt Q96RI1); experiment: qHTS assay for small molecule antagonists of farnesoid X receptor signaling (AID 588526); details: HEK293T FXR-UAS-bla, beta-lactamase ratio, antagonist mode; series mostly up to 76.7 µM; further: on the % scale 0 is the no-effect control and ±100 the full control effect
# Method in brief: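 Concentration-response titrations were fitted to the Hill equation for half-maximal inhibition and maximal response, with data normalised to 50 uM chenodeoxycholic acid and DMSO control wells. Cells: FXR-UAS-bla HEK293T, dialyzed FBS.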
# [7] = molecular target: Peroxisome proliferator-activated receptor gamma (Homo sapiens) (UniProt P37231); experiment: qHTS assay for small molecule antagonists of peroxisome proliferator-activated receptor gamma signaling (AID 588537; active means well fitted inhibition curve with a large enough effect in the signal ratio, with a control signal flat, not every such curve was filed as active; the % refers to the signal ratio;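 further: reporter cells co-stimulated with 50 nM rosiglitazone agonist during compound treatment; % of control where 0% means no effect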); details: HEK293 PPARg-UAS-bla, beta-lactamase ratio, antagonist mode; series mostly up to 76.8 µM
# Method in brief: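 PPAR-gamma-UAS-bla HEK293 cells (3000/well, 1% charcoal/dextran-stripped FBS) were preincubated 6-6.5 h at 37 C, given titrated compounds, then stimulated with 50 nM rosiglitazone for 16 h. Beta-lactamase activity was read with CCF4 dye; IC50 came from Hill fits.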
# [8] = molecular target: Androgen receptor (Homo sapiens) (UniProt P10275); experiment: qHTS assay for small molecule agonists of androgen receptor signaling (AID 588515; active means well fitted curve in the direction sought with a large enough effect in the signal ratio, with a control signal flat; the % refers to the signal ratio; further: on the % scale 0 is the no-effect control and ±100 the full control effect); details: AR-UAS-bla HEK293, beta-lactamase ratio, agonist 16 h; activation: stronger effect = higher value
# Method in brief: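 EC50 and efficacy came from Hill fits of titrations (up to 92 uM) normalized to 30 nM R1881 as 100% and DMSO as 0%. Compound exposure was 16 h at 37 C on AR-UAS-bla HEK293 cells, with a 405/460/530 nm CCF4 fluorescence read.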
# [9] = molecular target: Androgen receptor (Homo sapiens) (UniProt P10275); experiment: qHTS assay for small molecule antagonists of androgen receptor signaling (AID 588516; active means well fitted curve in the direction sought with a large enough effect in the signal ratio, with a control signal flat, not every such curve was filed as active; the % refers to the signal ratio; further: on the % scale 0 is the no-effect control and ±100 the full control effect); details: AR-UAS-bla HEK293, beta-lactamase ratio, antagonist mode, 16 h; series mostly up to 76.8 µM
# Method in brief: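 Antagonist mode: inhibition of R1881-stimulated (10 nM final) bla reporter in GeneBLAzer AR HEK 293 cells, 16 h at 37C, compounds titrated. IC50 and efficacy from Hill-equation fits of 405/460–530 nm FRET ratios.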
# Sequence of Thyroid hormone receptor beta (Homo sapiens) (P10828 whole entry, looked up): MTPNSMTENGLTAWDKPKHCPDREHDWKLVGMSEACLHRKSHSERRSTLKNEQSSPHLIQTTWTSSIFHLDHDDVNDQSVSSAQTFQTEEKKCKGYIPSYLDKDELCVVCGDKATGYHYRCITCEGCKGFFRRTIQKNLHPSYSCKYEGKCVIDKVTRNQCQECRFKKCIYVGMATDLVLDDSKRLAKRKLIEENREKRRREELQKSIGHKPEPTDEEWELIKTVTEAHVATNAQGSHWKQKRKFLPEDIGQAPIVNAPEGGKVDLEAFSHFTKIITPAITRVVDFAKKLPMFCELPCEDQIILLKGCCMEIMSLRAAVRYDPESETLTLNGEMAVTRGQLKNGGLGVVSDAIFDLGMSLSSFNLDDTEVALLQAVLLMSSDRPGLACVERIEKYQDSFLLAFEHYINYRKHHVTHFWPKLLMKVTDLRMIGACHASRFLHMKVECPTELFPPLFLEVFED
# Sequence of Peroxisome proliferator-activated receptor delta (Homo sapiens) (Q03181 whole entry, looked up): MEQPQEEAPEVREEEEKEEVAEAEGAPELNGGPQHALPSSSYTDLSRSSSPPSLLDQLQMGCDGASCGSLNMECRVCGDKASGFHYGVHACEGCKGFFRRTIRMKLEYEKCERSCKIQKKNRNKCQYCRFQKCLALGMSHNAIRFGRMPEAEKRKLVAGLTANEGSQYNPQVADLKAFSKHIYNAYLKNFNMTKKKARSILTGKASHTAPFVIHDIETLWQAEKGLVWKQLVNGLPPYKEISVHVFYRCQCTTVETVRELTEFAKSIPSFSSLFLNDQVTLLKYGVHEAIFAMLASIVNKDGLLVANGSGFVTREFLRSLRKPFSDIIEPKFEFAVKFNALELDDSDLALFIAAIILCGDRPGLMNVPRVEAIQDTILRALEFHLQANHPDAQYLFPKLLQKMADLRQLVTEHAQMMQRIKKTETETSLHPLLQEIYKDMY
# Sequence of Peroxisome proliferator-activated receptor gamma (Homo sapiens) (P37231 whole entry, looked up): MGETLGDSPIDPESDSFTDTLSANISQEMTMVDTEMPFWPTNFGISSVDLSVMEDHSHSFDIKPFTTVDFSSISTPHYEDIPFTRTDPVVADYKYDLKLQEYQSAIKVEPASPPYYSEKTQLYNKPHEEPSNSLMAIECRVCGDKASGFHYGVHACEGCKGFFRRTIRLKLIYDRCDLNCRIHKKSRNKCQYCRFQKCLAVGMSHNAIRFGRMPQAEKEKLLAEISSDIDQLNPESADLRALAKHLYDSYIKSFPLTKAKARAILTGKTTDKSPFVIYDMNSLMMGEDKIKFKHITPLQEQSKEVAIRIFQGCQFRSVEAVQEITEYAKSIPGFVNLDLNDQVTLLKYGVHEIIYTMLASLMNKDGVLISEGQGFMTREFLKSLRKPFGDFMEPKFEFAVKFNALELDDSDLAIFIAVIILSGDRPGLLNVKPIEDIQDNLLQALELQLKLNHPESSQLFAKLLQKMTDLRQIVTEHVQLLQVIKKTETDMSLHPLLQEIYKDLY
# Sequence of Bile acid receptor (Homo sapiens) (Q96RI1 whole entry, looked up): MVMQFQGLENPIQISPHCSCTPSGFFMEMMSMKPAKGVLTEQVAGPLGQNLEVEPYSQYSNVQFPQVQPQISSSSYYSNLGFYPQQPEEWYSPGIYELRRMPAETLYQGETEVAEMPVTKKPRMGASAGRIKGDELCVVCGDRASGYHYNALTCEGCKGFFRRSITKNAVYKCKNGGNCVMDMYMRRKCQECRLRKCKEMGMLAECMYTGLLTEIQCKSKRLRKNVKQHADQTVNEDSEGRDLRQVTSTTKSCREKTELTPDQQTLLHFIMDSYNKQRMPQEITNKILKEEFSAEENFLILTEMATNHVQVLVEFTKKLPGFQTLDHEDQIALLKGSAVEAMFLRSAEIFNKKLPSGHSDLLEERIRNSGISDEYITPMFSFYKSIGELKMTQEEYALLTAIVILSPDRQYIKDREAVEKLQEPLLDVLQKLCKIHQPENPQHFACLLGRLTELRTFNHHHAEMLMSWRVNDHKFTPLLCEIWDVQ
# Sequence of Androgen receptor (Homo sapiens) (P10275 whole entry, looked up): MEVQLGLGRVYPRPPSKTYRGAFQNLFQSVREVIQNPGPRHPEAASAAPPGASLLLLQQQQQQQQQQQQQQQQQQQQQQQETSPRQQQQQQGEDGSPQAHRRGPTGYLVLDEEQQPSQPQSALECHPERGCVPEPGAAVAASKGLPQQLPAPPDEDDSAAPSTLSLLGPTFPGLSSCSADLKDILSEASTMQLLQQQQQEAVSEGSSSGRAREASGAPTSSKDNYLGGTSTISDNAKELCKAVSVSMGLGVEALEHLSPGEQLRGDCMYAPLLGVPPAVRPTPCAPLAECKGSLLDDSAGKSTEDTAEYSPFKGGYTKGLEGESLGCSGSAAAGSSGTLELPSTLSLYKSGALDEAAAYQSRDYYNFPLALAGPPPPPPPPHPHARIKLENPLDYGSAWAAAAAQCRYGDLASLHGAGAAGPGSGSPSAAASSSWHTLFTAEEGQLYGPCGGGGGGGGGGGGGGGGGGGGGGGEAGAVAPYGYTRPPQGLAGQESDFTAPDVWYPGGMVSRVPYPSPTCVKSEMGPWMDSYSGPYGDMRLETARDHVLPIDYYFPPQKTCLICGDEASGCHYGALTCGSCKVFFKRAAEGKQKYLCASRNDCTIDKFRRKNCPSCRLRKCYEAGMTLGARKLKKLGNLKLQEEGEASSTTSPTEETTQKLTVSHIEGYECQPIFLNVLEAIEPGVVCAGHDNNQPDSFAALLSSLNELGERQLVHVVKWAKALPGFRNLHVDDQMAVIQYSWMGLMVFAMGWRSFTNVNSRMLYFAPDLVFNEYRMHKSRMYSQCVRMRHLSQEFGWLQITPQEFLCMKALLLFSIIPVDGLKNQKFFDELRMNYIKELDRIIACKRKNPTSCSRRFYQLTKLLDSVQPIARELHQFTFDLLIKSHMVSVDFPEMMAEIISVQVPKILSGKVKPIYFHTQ
SMILES,max response [1],Potency [2],activity change % (negative = inhibition) [3],Potency [4],activation [5],Potency [6],Potency [7],activation [8],outcome [9]
C1CCC2(CCCCO2)OC1,51.5%,inactive,7.84% (inactive),inactive,–,–,–,–,–
Cc1nn(C)c(Oc2ccccc2)c1/C=N/OCc1ccc(C(=O)OC(C)(C)C)cc1,–,–,-18.8% (inactive),–,9.47% (inactive),–,–,–,–
O=c1n(CCO)c(=O)n(CCO)c(=O)n1CCO,3.67%,inactive,–,30.6 µM (active),–,inactive,–,–,–
CCCCOC(=O)[C@@H](C)Oc1ccc(Oc2ccc(C(F)(F)F)cn2)cc1,35.2% and 48.6%,inactive,6.28% (inactive) and 7.31% (inactive),inactive,-5.64% (inactive) and -5.4% (inactive),–,inactive,–,–
CCCCOCC(C)O (stereo unspecified),–,–,-39.6% (inactive) and 0.784% (inactive),–,-6.14% (inactive),–,–,–,–
C=C[Si](C)(C)O[Si](C)(C)C=C,–,–,3.28% (inactive),inactive,-3.83% (inactive),–,–,–,–
O=C(OCCOCCOC(=O)c1ccccc1)c1ccccc1,59.9%,inactive,0.94% (inactive),–,0.877% (inactive),–,inactive,–,–
Cc1ccc(S(=O)(=O)N=C=O)cc1,5.8%,inactive,8.97% (inactive),inactive,-3.48% (inactive),–,inactive,–,–
CC(C)C(=O)OCC(C)(C)C(O)C(C)C (stereo unspecified),1.76%,inactive,-5.03% (inactive),inactive,-2.18% (inactive),–,inactive,–,–
COCCO,37%,inactive,–,inactive,0.424% (inactive) and -0.727% (inactive),–,inactive,–,–
CO[Si](OC)(OC)c1ccccc1,44.5%,inactive,–,–,-3.17% (inactive),–,inactive,–,–
CC(C)OB(OC(C)C)OC(C)C,–,–,–,inactive,0.574% (inactive),–,inactive,–,–
CCCCN(CCCC)CCCCCCN(CCCC)CCCC,6.65%,inactive,10% (inactive),inactive,–,–,inactive,–,–
c1cc(-c2ccncc2)ccn1,–,–,-17.5% (inactive),–,-5.33% (inactive),–,inactive,–,–
CCO[Si](CCC#N)(OCC)OCC,–,–,18.5% (inactive),inactive,–,–,inactive,–,–
C[Si]1(C)O[Si](C)(C)O[Si](C)(C)O[Si](C)(C)O1,8.31%,inactive,11% (inactive),inactive,-2.06% (inactive),inactive,inactive,–,–

SMILES,max response [1],Potency [2],activity change % (negative = inhibition) [3],Potency [4],activation [5],Potency [6],Potency [7],activation [8],outcome [9]
CSC(=O)c1cccc2nnsc12,21.6%,inactive,–,–,–,–,inactive,-3.36% (inactive),inactive
CCCCCCc1ccc(N)cc1,65.6%,inactive,1.93% (inactive),–,0.412% (inactive),inactive,inactive,-4.5% (inactive),inactive
Cn1sccc1=O,-3.21%,inactive,-11.2% (inactive),–,–,inactive,–,–,–
CC(C)(C)c1ccc(C(=O)O)cc1,29.8%,inactive,0.292% (inactive),–,-4.37% (inactive),inactive,–,–,–
Cc1ccc(N)c(S(=O)(=O)O)c1,11.7%,inactive,-15.2% (inactive),61.1 µM (active),–,inactive,inactive,–,–
CC(=O)CC(=O)Nc1ccc(C)cc1C,–,–,–,inactive,-5.45% (inactive),inactive,inactive,7% (inactive),inactive
OCc1cccc(Oc2ccccc2)c1,-2.37%,–,9.19% (inactive),inactive,–,inactive,–,3.06% (inactive),inactive
O=C(O)c1cc2ccccc2cc1O,–,–,-1.94% (inactive),–,–,–,inactive,-7.51% (inactive),inactive
CCCCCCCCCCCC[N+](C)(C)[O-],-19.7%,inactive,-1.65% (inactive),–,1.24% (inactive),inactive,inactive,-8.49% (inactive),–
CCCOC(=O)c1ccc(C(=O)OCCC)nc1,–,–,–,–,-3.13% (inactive),inactive,inactive,-11.4% (inactive),inactive
CCCC[O][Al]([O]CCCC)[O]CCCC,-11.9%,inactive,–,inactive,-0.814% (inactive),inactive,inactive,–,–
BrC1CCC(Br)C(Br)CCC(Br)C(Br)CCC1Br (stereo unspecified),11.4%,inactive,9.02% (inactive),inactive,-4.94% (inactive),inactive,inactive,-5.15% (inactive),inactive
C=C(C)C(=O)OCC[N+](C)(C)C,8.9%,inactive,5.25% (inactive),inactive,0.0876% (inactive),–,inactive,0.258% (inactive),inactive
CC1(C)C(=O)N(Br)C(=O)N1Br,-25.7%,inactive,6.14% (inactive),–,-3.66% (inactive),–,inactive,-9.37% (inactive),inactive
Nc1cc(Cl)c(O)c(Cl)c1,–,–,–,12.2 µM (active),-2.82% (inactive),–,–,-4.43% (inactive),–
C=C(C)C(=O)OCCN(C)C,-44.3%,inactive,5.49% (inactive),–,-0.52% (inactive),–,–,–,–
